Bioassay records deposited in PubChem BioAssay by National Center for Advancing Translational Sciences (NCATS).
CHX counter: counter-screen for Shiga toxin inhibitors: cycloheximide protein synthesis inhibition; max response, %; cell reporter, cycloheximide protein synthesis inhibition counterscreen; 300,000 compounds, 12% hits; AID 2314; in the data active = max response mostly above about 13%, no sharp cut-off; inactive = mostly below about 14%; note: read at 38.3 µM for the half of the compounds with a filed dose; 0% is about no effect
Pf growth 96h: P. falciparum growth inhibition at 96 hour, primary screen for plastid delayed-death inhibitors; P. falciparum luciferase reporter growth, 96 h; Potency, µM (titrated, usually from 28.7 µM), for inactives: at the top dose activity change, negative = inhibition, usual class: inhibitors; 320,000 compounds, 6.9% hits; AID 504834; note: potency is the fitted concentration of half-maximal effect; % is set by controls: 0 for no effect and ±100 for the full control effect
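P. falciparum expressing integrated firefly luciferase grown in erythrocytes (2% hematocrit, 0.05% parasitemia final) with compounds for 96 hours at 37 C, 5% CO2. Growth inhibition read as loss of luminescence after adding luciferase detection reagent.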
SARS PLP yeast: SARS-CoV PLP inhibition in yeast; S. cerevisiae expressing SARS-CoV PLpro, growth rescue; Potency, µM (series often up to 32.9 µM), inactives show at the highest dose activity, positive = growth rescue, usual class: activators; 330,000 compounds, 0.19% hits; AID 485353; calls by dose curve; note: potency is the fitted concentration of half-maximal effect; 0% is about no effect; nearly all actives have a fitted effect of over 55% in size
Shiga toxin inh: inhibitors of Shiga toxin in Vero cells. Vero cells, Shiga toxin protein synthesis inhibition reporter. inhibition, % at 38.7 µM. 290,000 compounds, 9.2% hits; in the data active = inhibition mostly above about 28%, no sharp cut-off; inactive = mostly below about 43%; note: 0% is about no effect
NS1 function inh: inhibitors of influenza NS1 protein function. AID 2326. 270,000 compounds, 0.4% hits. Potency, µM (titrated, usually from 46.1 µM), inactives show top-dose activity, positive = more growth; calls by dose curve; note: potency is the fitted concentration of half-maximal effect; actives are rising curves; nearly all actives have a fitted effect of over 50% in size
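S. cerevisiae expressing influenza A NS1, grown in glucose, washed, then diluted 1:100 into pH 6.0 -URA galactose medium with 23 nl compound. Growth recovery read as OD600; NS1-free strain serves as control.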
Pf growth 48h: P. falciparum growth inhibition at 48 hours (one generation); 310,000 compounds, 5.9% hits; Potency, µM (highest dose often 28.7 µM), for the others: top-dose activity change, negative = inhibition, usual class: inhibitors; P. falciparum luciferase growth in erythrocytes, 48 h; note: potency is the fitted concentration of half-maximal effect; % is set by controls: 0 for no effect and ±100 for the full control effect
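Here the parasites carry a stable luciferase gene and grow inside erythrocytes in Albumax-based RPMI medium with compound for one erythrocytic cycle. Activity is scored as loss of luminescent signal.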
Active calls of the source: *; i = inactive; ? = inconclusive; / = no result given; ! = not active in a repeat; [ ] = dose if it differs, or a comment. Hits are enriched below; roughly 21% of the tested compounds scored in any of these assays. Unless noted, calls come from the whole dose curve; as a rule, active = well fitted inhibition curve with a large enough effect; inconclusive = small, poorly fitted or top-dose-only effect, or another doubt; inactive = no such curve, though single readings can be large or run the other way.

SMILES	CHX counter	Pf growth 96h	SARS PLP yeast	Shiga toxin inh	NS1 function inh	Pf growth 48h
C=C[C@@H]1c2c(F)cccc2N(S(=O)(=O)c2ccc(C)cc2)[C@H](c2ccc(OC(C)=O)cc2)C1(C#N)C#N	/	2.6µM*	3%	/	/	1.7µM*
CN1N=C2c3ccccc3CCC2C1c1ccc(Cl)cc1 (stereo not given)	35*	1.5µM*	0%	72*	0%	?
O=C(Cc1ccccc1)Nc1nc(-c2cccs2)cs1	43*	/	-9%	105*	-17%	78%
COc1ccccc1C(=O)Nc1ccccc1C(=O)NC1CCCCC1	-3	2%	1%	-12	-37%	-15%
N#C/C(=C\c1ccc2c(c1)OCCO2)C(=O)Nc1ccc(C(=O)O)cc1	78*	47%	-1%	113*	5%	8%
O=c1[nH]c2c(s1)C(c1ccc(O)cc1)C1C3CCC(C3)C1S2 (stereo not given)	-1	-3%	0%	-3	6%	-9%
O=C(CN1CCc2ccccc2C1)Nc1ccc(Br)cc1	15	-25%	-4%	18	-17%	/
CCn1c(=O)c2sccc2n2c(CCCC(=O)NCCc3ccc(S(N)(=O)=O)cc3)nnc12	18	?	-4%	-4	-10%	26%
Cc1cc(C)cc(OCC(=O)OCC(=O)c2c(N)n(C)c(=O)n(C)c2=O)c1	-4	/	11%	-4	12%	22%
COc1ccc(NC(=O)Nc2cccs2)cn1	9.5*	22%	1%	18	5%	12%
Clc1ccccc1OCc1nnc(-c2ccccc2)o1	46*	10%	-1%	67*	-7%	64%
COc1ccc(CNC(=O)C(=O)NCC2OCCCN2S(=O)(=O)c2cccs2)cc1 (stereo not given)	-4	0%	5%	-9	-4%	-14%
Cc1cccnc1NC(=O)C1COc2ccccc2O1 (stereo not given)	6	?	-4%	12	/	17%
CC(C)C(=O)N1CCC(CN=CC2=C(O)CC(C)(C)CC2=O)CC1	-3	102%	23%	-3	-1%	0%
Cc1cc(NC(=O)/C=C/c2ccco2)ccc1NC(=O)c1ccccc1	29*	33%	0%	53*	?	19%
CC(NC(=S)Nc1ccc(Cl)cc1)C(c1ccccc1)N1CCOCC1 (stereo not given)	-2	10µM*	14%	-10	-33%	?
Cc1ccc(-c2csc3ncnc(-n4cnc5ccccc54)c23)cc1	-2	?	12%	-22	-18%	-10%
Cc1ccc(-n2nnnc2Sc2nc([N+](=O)[O-])nn2C)cc1C	-1	?	-11%	22	-1%	3.3µM*
CCN1C(=O)C(NC(C)=O)c2cc(OC)ccc21 (stereo not given)	-5	20%	-1%	-12	14%	15%
N#Cc1c(N2CCCC(O)C2)nc(N)c2c(N)nc3c(c12)CC(=O)N3C12CC3CC(CC(C3)C1)C2 (stereo not given)	4	0.21µM*	-3%	16	28%	?
O=C(N/N=C/c1ccc([N+](=O)[O-])cc1)c1cccc(N2CCCC2=O)c1	12	-16%	-4%	-12	-2%	-13%
O=C(/C=C/c1ccc(Br)o1)NC(c1ccccc1)c1ccccc1	-1	?	-37%	-8	0%	12µM*
O=C(NCCN1CCCC1)c1ccc2c(c1)N(Cc1ccccc1)C(=O)c1ccccc1S2(=O)=O	6	29%	1%	-7	-5%	8.3µM*
c1ccc(-c2cn(CC3CCCCC3)nn2)cc1	37*	182%	-10%	45*	-37%	31%
CCOc1ccc(-c2csc(NC(=O)c3ccc(S(=O)(=O)N4CCc5ccccc5C4)cc3)n2)cc1	-1	-19%	16%	-6	1%	13%
SMILES	CHX counter	Pf growth 96h	SARS PLP yeast	Shiga toxin inh	NS1 function inh	Pf growth 48h
Cc1ccc(C(=O)CSc2ccccn2)cc1	46*	/	8%	113*	-11%	183%
CCn1c(=N)n(CC(=O)C23CC4CC(CC(C4)C2)C3)c2ccccc21	-3	/	-14%	-1	-45%	?
COc1ccc(Cc2ccccc2C(=O)O)c2ccccc12	/	/	/	/	0%	/
COc1ccc(CN(C)CC(=O)Nc2cc3oc4ccccc4c3cc2OC)c(OC)c1	0	9.3µM*	-25%	1	-17%	?
O=C(Nc1nc(-c2ccccc2)cs1)c1ccc(Br)o1	32*	/	-36%	107*	-137%	1%
CCOc1ccccc1NC(=S)N(CCC(C)C)C1CCN(C(C)=O)CC1	2	?	3%	-10	/	?
COc1ccc(C(=O)Nc2ccc3c(c2)C(=O)N(C)C3=O)cc1OC	17*	-1%	8%	32*	2%	0%
Cc1ccc(OCC(=O)NCCNC(=O)c2ccncc2)cc1C	-1	?	1%	-8	4%	-6%
O=C1CSC(c2ccc([N+](=O)[O-])cc2)N1c1ccccc1 (stereo not given)	-4	?	1%	2	4%	/
O=C(CNc1cccc2ccccc12)N/N=C/C=C/c1ccco1	-4	?	-8%	-8	/	22%
Cc1ccc(-c2cc(C(=O)Nc3cnn(C(C)C)c3)no2)cc1	22*	40%	2%	-2	-11%	33%
O=C1C=C(Nc2ccc(Cl)cc2Cl)CC(c2ccco2)C1 (stereo not given)	7	?	-17%	5	/	16%
COc1ccccc1S(=O)(=O)Cc1ccc(C(=O)N2CCN(c3ccc(C)cc3)C(C)C2)o1 (stereo not given)	-2	?	0%	-5	-26%	12µM*
COc1ccccc1NS(=O)(=O)c1cc(C(=O)NCC(c2ccc(F)cc2)N2CCOCC2)ccc1C (stereo not given)	/	?	-1%	/	/	12µM*
CCc1cccc(C)c1NC(=O)CO/N=C(\N)CC(=O)NC1CCCCC1	-2	?	0%	-4	/	?
Cc1[nH]n(-c2ccccc2)c(=O)c1N=Nc1ccc2c(c1)OCCO2	18	469%	-1%	60	/	262%
COc1cc(C(=O)OCC(=O)c2c[nH]c3ccccc23)ccc1OCC(=O)N1CCOCC1	-3	?	2%	-12	3%	?
C=CCSc1nc2c(N)ncnc2n1[C@@H]1O[C@H](CO)[C@@H](O)[C@@H]1O	/	/	/	/	0%	/
COc1ccc(NC(=O)CCC2CCCC2)cc1OC	19*	22%	-5%	67*	-49%	-17%
